# According to ChEMBL document CHEMBL4513216, “Probing the Open Global Health Chemical Diversity Library for Multistage-Active Starting Points for Next-Generation Antimalarials” (ACS Infect Dis, 2020):
# The whole screen tested about 69,000 compounds, of which about 8,600 (12%) showed an effect of 50% or more. What follows is part of a selection rich in strong results, with near analogues and random picks from the rest.
# Tested on: Plasmodium berghei
# Experiment: Screen against P. berghei liver stage (PbLuc), transformed with Luciferase, at 10uM
# Format: functional, HepG2
# Settings: tested at 10 uM
row,Compound,INHIBITION
1,O=C(CCN1C[C@H]2CC[C@@H]1C2)N1CCN(c2cccc(Cl)c2)C(=O)C1,-6.94%
2,CC(C)c1nc2c(n1C)CCN(Cc1cccc(C(N)=O)c1)C2,34%
3,COc1ccc(C(=O)N2CC(=O)N(Cc3cccs3)CC(O)C2)cc1 (stereo not given),27.5%
4,c1ncn(CC2CN(CC3CCCCC3)CCO2)n1 (stereo not given),25.4%
5,Cc1cc(C(=O)N2CCO[C@H]3[C@H](Oc4ccccn4)CC[C@@H]32)c(C)[nH]1,32.1%
6,COc1ccc(C(C)NS(=O)(=O)c2ccc3c(c2)CCC(=O)N3)cc1F (stereo not given),20.2%
7,Cc1cnn(CC2CCCN2CC(=O)NC2CCN(C3CC3)CC2)c1 (stereo not given),-42.3%
8,COc1ccc(CN2C[C@H]3CC[C@@H](C2)N(Cc2snnc2C)C3)cc1,73.5%
9,O=C(c1ccncn1)N1CCC[C@]2(C[C@H](OCC3CC3)CO2)C1,50.9%
10,COCCN1CC[C@H]2OCC[C@@H](C(=O)N3CCCO3)[C@H]2C1,1.9%
11,c1cc(CN2CCc3ncc(CN4CCCCC4)n3CC2)cs1,20.9%
12,COCCC(=O)N(CCC#N)c1ccc(C)c(C)c1,27%
13,CCN(Cc1cccc(F)c1)Cc1nc2c(cnn2C)c(=O)[nH]1,3.73%
14,Fc1cccc(CNc2cncc(-n3cccn3)n2)c1,50.1%
15,CS(=O)(=O)N1CCC2(CC1)CC(CC(=O)NCC1CC1)c1ccccc12 (stereo not given),3.69%
16,CC(C)N(Cc1ccc(C(=O)O)o1)C(C)C,69.6%
17,COc1cc(CNC2CCCN(c3ncccn3)C2)cc2c1OCO2 (stereo not given),-34.8%
18,O=C(c1ccno1)N1CCOC[C@H](Oc2ccc(C(F)(F)F)cc2)C1,50.2%
19,CC(NC(=O)N1CCCN(Cc2cccs2)CC1)c1cccnc1 (stereo not given),6.92%
20,CC(C)c1nc(CNC(=O)c2ccc(C(C)N3CCCCC3)o2)cs1 (stereo not given),42.2%
21,NC(=O)C1CCN(c2nc3nccc(-c4cccnc4)c3c(=O)[nH]2)CC1,47.4%
22,Cc1nn(C)c(N(C)C)c1CNCCCN(C(C)C)S(C)(=O)=O,6.15%

row,Compound,INHIBITION
1,CN(Cc1ccncc1)C1COC2(CCN(Cc3ccccn3)CC2)C1 (stereo not given),52%
2,O=S(=O)(NCc1ccnc(-n2ccnc2)c1)c1cncc(F)c1,2.93%
3,Cc1ccc(CN2CC(O)CN(C(=O)OCC(C)C)CC2=O)cc1 (stereo not given),18.4%
4,CCc1ncnc2c1CCN(Cc1cccs1)CC2,13.7%
5,COc1ccc(C)cc1CCNS(C)(=O)=O,-18%
6,COc1cc(C)sc1C(=O)N1CCCCC1c1ccccn1 (stereo not given),47.7%
7,Cc1ccc(CN2CCC(O)(Cn3ccc4ncccc43)CC2)o1,28%
8,O=c1[nH]c2c(-c3ccccn3)nsc2c(=O)n1C1CCCCC1,9.41%
9,O=C(CC1CC2(CCN(CC3CC3)CC2)c2ccccc21)NC1CCC1 (stereo not given),34.4%
10,CC(c1ccncn1)N(C)S(=O)(=O)NCc1ccccc1 (stereo not given),4.65%
11,O=C(CC1CC1)N1CCC2(CC1)CN(c1cccnc1)C(=O)CO2,30.3%
12,O=C(C1=CC2(CCN(CCO)CC2)c2ccccc21)N1CCCC1,13.6%
13,CC(=O)N1CCC(C(=O)NCc2cc[nH]n2)(c2ccccc2)CC1,-11.9%
14,CCOCCOC(C)C(=O)Nc1nccn1Cc1ccccc1 (stereo not given),89.6%
15,CN(Cc1ccc2c(c1)OCO2)C(=O)Cn1cccnc1=O,44.1%
16,CCOCCCNCc1cc(O)c2cc(C)ccc2n1,0.672%
17,Cc1cc(C2CCCN(Cc3nc(Cc4ccccc4)no3)C2)n[nH]1 (stereo not given),79.7%
18,CC(O)CN1CCN(C(=O)c2cnn(-c3ccc(Cl)cc3)c2)CC1 (stereo not given),16.6%
19,O=C(CC1CC1)N1CCC2(CCCN(c3ncccn3)C2)CC1,52%
20,CCC(CNC(=O)c1ccc(F)cc1F)N1CCc2ccccc2C1 (stereo not given),64.3%
21,CCC(C)c1csc(NC(=O)Cc2csc(-c3nnc[nH]3)n2)n1 (stereo not given),93.4%
22,O=C(c1ccccc1OC1CCCC1)N1CCCC(n2cncn2)C1 (stereo not given),49.8%

row,Compound,INHIBITION
1,CCc1nc2n(n1)CC(NCc1noc(-c3ccc(C)cc3)n1)CC2 (stereo not given),31.9%
2,Cc1cc(NC(=O)NC2CCN(C(C)C)CC2)c2ncccc2c1,70.5%
3,Cc1ccc(=O)n(CC2(O)CCN(Cc3cnc(C)nc3)CC2)n1,15.9%
4,CN(Cc1cc(Br)cs1)Cc1nnsc1Cl,46.3%
5,O=C(c1cccc2cccnc12)N1CC[C@@]2(CCCO2)[C@@H](O)C1,22%
6,CC1=N[C@@]2(CC[C@@H]3CN(Cc4ccccc4)C[C@@H]32)C(=O)N1CC1CC1,-13.4%
7,O=C(C1CC1)N1C[C@H]2CCCN(S(=O)(=O)c3ccc(Cl)s3)[C@H]2C1,31.3%
8,COc1ccc(C(=O)N2CCCC(NC(=O)C(C)C)C2)c(O)c1 (stereo not given),-9.19%
9,CC1CCCCN1CCNC(=O)c1scnc1Cl (stereo not given),0.411%
10,CN(C)c1cc(C(F)(F)F)cc(-c2ccc(C(=O)O)cc2)n1,26.9%
11,O=C(CCc1cccs1)Nc1ccnn1C1CCS(=O)(=O)C1 (stereo not given),22.6%
12,Cc1cccc(NC2CCN(C(=O)Nc3cc(F)ccc3F)CC2)n1,-7.35%
13,COC(=O)CC(c1cccs1)c1oc(C)cc(=O)c1O (stereo not given),27.5%
14,CCc1nc(CC)n(CC(=O)NCc2ccccc2C)n1,37.6%
15,Cn1cc(N2CCCC(NCc3cccc4c3OCCCO4)C2)cn1 (stereo not given),11.1%
16,CNS(=O)(=O)c1c(C)sc2ccccc12,-77.9%
17,CN1CCC2(CCN(CC3CCOCC3)CC2)C1=O,26.5%
18,O=C1CO[C@H]2CCN(C(=O)c3ccc4c(c3)CCCC4)CC[C@@H]2N1,16.675%
19,Cc1nc2cc(C3CCN(Cc4cccc(F)c4F)C3)nn2c(O)c1C.O=C(O)CC(O)(CC(=O)O)C(=O)O (stereo not given),90.4%
20,Cc1cnn(CC2CCCN2Cc2coc(-c3cccc(F)c3)n2)c1 (stereo not given),80.8%
21,Cn1ncc2c1C(COCC1CC1)N(Cc1ccoc1)CC2 (stereo not given),-29.3%
22,Clc1cnccc1NCc1cccc(COC2CCOCC2)c1,79.7%

row,Compound,INHIBITION
1,Cc1cc(C)n(C2CN(C(=O)Cn3c(C)cc(=O)c4ccccc43)C2)n1,29.1%
2,Cc1cc(C)c(Cn2cncn2)cc1CN1CC[C@@H]2CC[C@H](C1)N2,19.4%
3,Cc1cc(-n2nc(C3CC3)nc2-c2csnn2)ccn1,19.5%
4,Cc1cccc(OC2CCN(c3nccnc3C#N)CC2)n1,11.4%
5,COc1ccc2c(c1)OCC(C(=O)NCc1nc3c(s1)CCCC3)C2 (stereo not given),-23.3%
6,COc1ccc(OC)c(-n2cnnc2CN)c1,45.7%
7,CC(=O)NC1CCCN(Cc2ccc(-n3ccnc3)cc2)C1 (stereo not given),65.6%
8,Cc1nn(C)c(C)c1NC(=O)CN1CCCC1c1c(C)nn(C)c1C (stereo not given),28.8%
9,O=C(c1ccoc1)N1CC[C@@H]2O[C@@H](COCc3ccncc3)CC[C@@H]21,52%
10,CC(C)CC(=O)N1CCN(Cc2csc(-c3ncccn3)n2)CC1,10.6%
11,COc1ccc(N(c2ccc(C)cc2)c2ccc(C(=O)O)s2)cc1,27.8%
12,O=C(CCn1ccc2ccccc21)N1CCC(Nc2cccnc2)CC1,-22.4%
13,NC(=O)C1CCN(C(=O)c2cc(S(=O)(=O)N3CCCCC3)cs2)CC1,56.3%
14,N#CCCNC(=O)CN1CC(n2cccn2)C1,53%
15,N#CCCN(CC(F)(F)F)C(=O)c1cc(-n2cccn2)ccn1,-13.7%
16,Cc1cc(C(=O)N[C@H](C)c2onc(C)c2C(=O)O)c(C)o1,-12.2%
17,O=C1OCCCN1Cc1nc(-c2ccc(N3CCCCC3)cc2)no1,55.5%
18,O=C1COc2cccc(OCc3ccccn3)c2N1,12.3%
19,COCCNC(=O)Cn1c(-c2cccc(Cl)c2)nc(C)c(CCO)c1=O,18.2%
20,COc1ncc(C(=O)NCc2ccccc2)cn1,64.2%
21,CC(C)c1nnc2n1CCN(CCC(=O)Nc1sccc1C#N)C2,5.7%
22,CN(Cc1ccc2c(c1)OCO2)C(=O)C1CC(c2cccc(F)c2)=NO1 (stereo not given),-14.3%

row,Compound,INHIBITION
1,CC[C@@H]1N(Cc2ccco2)CCC[C@]12CCC(=O)N2C,6.27%
2,CN(C)C(=O)c1noc2c1CN(C(=O)CCCN1CCCCC1)CC2,41.5%
3,COc1ccc(CN(Cc2cncn2C)CC2CCCO2)cc1OC (stereo not given),15.9%
4,CC(C)CC(C)N(C)Cc1nnc(-c2ccco2)o1 (stereo not given),-17.5%
5,c1ccc(OCc2nnc3n2CCN(Cc2ccco2)C3)nc1,24.9%
6,Cc1nc(NCc2cccc(F)c2)cc(C2CCNCC2)n1,24.8%
7,Cc1nn(CC(=O)N2CCN(Cc3cnn(C)c3C)CC2)cc1Br,-5.92%
8,COc1ccc(C2SCC(=O)Nc3n[nH]cc32)c(OC)c1OC (stereo not given),32.5%
9,CCc1nnc(CN2CCc3ccc(S(N)(=O)=O)cc32)o1,18%
10,O=C(Nc1cccnc1-n1cc(Cl)cn1)C1CCCC1,48%
11,CCC(=O)N1CCC(O)(c2ncc(OC)nc2OC)CC1,0.0932%
12,Cc1cccc(CN2CCN(c3ncnc4[nH]cnc34)CC2CCO)n1 (stereo not given),47.2%
13,Cc1noc(C)c1CNC(=O)N1CCCC(C)CC1 (stereo not given),-30.6%
14,Cc1nnc(N2C[C@H](Oc3ccccn3)[C@H]3OCCC[C@H]32)s1,-10.3%
15,O=C(CN1C(=O)CCNC1=O)N1CCOC(c2ccc(Cl)c(Cl)c2)C1 (stereo not given),-52.2%
16,O=C(CN1CCN(CC(O)C2CC2)CC1)NCc1ccccc1 (stereo not given),-24.6%
17,CC1=Nc2c(c(=O)[nH]n2C(C)C)C(c2ccc(F)c(F)c2)S1 (stereo not given),-3.95%
18,COCCc1noc(C2CCCN(c3nc(N)nc4c3CCCC4)C2)n1 (stereo not given),65.2%
19,COc1cc(C)c(CN2CCc3nc4ccsc4c(=O)n3CC2)cc1C,89.3%
20,CCCOc1c(CNC2CCSC2)cccc1OC (stereo not given),4.87%
21,O=C(C1CCCCC1)N1CCC2(CCCN2CC2CC2)CC1,50.7%
22,Cc1nc(NC(=O)C2(C)CN(C)CCO2)sc1C (stereo not given),4.3%
